# Measurements: PubChem BioAssay AID1726 (National Center for Advancing Translational Sciences (NCATS), 2009)
# Records with an inconclusive call do not appear. The source made the active and inactive calls. Calls follow the shape of the dose curve; as a rule, active = well fitted curve in the direction sought with a large enough effect; inconclusive = small, poorly fitted or top-dose-only effect, or effect the other way, or another doubt; inactive = no such curve, though single readings can be large or run the other way.
# Biological target: Epidermal growth factor receptor (Homo sapiens) (UniProt P00533)
# Sequence (P00533 whole entry T790M/L858R, looked up): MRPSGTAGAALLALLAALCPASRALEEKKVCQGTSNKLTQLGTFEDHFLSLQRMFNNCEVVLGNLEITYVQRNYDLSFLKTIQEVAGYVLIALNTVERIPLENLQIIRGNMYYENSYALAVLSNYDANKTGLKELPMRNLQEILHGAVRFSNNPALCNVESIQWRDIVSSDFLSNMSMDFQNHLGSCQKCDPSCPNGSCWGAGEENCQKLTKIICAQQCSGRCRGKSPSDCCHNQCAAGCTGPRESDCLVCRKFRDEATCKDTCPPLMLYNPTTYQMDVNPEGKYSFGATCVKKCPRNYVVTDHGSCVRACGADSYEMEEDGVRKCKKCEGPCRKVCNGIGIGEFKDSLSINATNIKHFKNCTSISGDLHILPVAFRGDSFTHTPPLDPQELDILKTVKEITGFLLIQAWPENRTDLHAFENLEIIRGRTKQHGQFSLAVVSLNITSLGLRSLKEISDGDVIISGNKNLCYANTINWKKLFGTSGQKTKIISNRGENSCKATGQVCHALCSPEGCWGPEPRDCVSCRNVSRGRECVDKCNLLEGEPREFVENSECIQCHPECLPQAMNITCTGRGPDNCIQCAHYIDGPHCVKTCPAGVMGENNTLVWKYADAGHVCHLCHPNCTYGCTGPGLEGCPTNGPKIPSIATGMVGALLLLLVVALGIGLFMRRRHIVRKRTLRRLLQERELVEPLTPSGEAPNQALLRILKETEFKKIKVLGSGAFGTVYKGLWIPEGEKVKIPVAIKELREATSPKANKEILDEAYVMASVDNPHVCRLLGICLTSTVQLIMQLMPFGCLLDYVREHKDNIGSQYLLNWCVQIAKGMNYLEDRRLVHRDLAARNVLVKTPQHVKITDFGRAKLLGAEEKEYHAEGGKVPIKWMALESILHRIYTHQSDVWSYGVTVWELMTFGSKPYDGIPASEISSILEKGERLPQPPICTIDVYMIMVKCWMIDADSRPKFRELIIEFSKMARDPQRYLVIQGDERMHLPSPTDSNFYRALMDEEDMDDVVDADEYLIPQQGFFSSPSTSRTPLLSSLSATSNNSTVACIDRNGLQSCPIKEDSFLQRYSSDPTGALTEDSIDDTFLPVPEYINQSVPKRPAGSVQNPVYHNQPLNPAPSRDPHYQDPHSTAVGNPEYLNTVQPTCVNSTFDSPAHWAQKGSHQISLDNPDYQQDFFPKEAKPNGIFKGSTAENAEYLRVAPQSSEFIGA
# Test: Assay for Inhibitors of the ERK Signaling Pathway using a Homogeneous Screening Assay: EGFR T790M/L858R Kinase Inhibition
# Settings: series mostly up to 65.8 µM; activity change, negative = inhibition: at the top concentration
# Description: qHTS Assay for Inhibitors of the ERK Signaling Pathway using a Homogeneous Screening Assay
# NIH Chemical Genomics Center [NCGC]
# NIH Molecular Libraries Screening Centers Network [MLSCN]
# Assay Submitter (PI): Dr. Wei Zheng, NCGC/NIH
# The Ras/extracellular-signal-regulated kinase (ERK) mitogen activated protein (MAP) kinase signaling pathway (ERK1/2 cascade) plays is a key role in transmitting signals from the cell surface to the nucleus (Nishida and Gotoh 1993; Chang and Karin, 2001). The cascade is initiated by the small G-protein Ras, which recruits Raf […], where activation occurs. Alternatively, this pathway can be activated by elevating intracellular cAMP.
# Activation of the ERK pathway is essential in increased cell division and cell survival. Sustained and constitutive activation of the ERK pathway, however, has been linked to uncontrolled cell proliferation, increased cell survival, and tumor progression. Thus, the ERK has been as an attractive target for cancer chemotherapy in the past few years (Sebolt-Leopold and Herrera, 2004). Given its physiological and pathological importance, assessment of ERK phosphorylation has been broadly performed in both basic research and drug discovery. Most assays for the measurement of ERK phosphorylation use the antibody-based detection methods, such as western blot and ELISA. These assays require multiple reagent additions with cell wash steps and are not suitable for high-throughput screening.
# The current cell-based ERK phosphorylation assay was performed using AlphaScreen platform. AlphaScreen is a two bead-based proximity-dependent chemical energy transfer luminescent assay platform. The assay reagents (ERK SureFire(TM) kit) were supplied from TGR BioSciences (Australia). In the presence of specific antibodies, phosphorylated ERK will bring "donor" and "acceptor" beads to a proximity range (<200 nm), and subsequently lead a chemical luminescent reaction upon exciting donor beads with 680 nm laser. To validate pathway hits from the cell-based assay, enzyme assays consisting of EGFR tyrosine kinase, Raf and MEK were used as a means of deciphering the enzymes of target for the prioritized group of compounds derived from the HEK-293 cell based assay. The compounds were tested against significant members of the ERK signaling pathway EGFR and EGFR mutants (EGFR L858R, EGFR T790M, and EGFR L858R T790M). In order to establish the specificity of the prioritized compounds for EGFR and EGFR mutants, the compounds were also assayed against other important ERK signaling pathway enzymes, c-RAF and MEK-1.
# NCGC Assay Protocol Summary:
# The HTRF kinase assay (components supplied as kit by Cisbio) was chosen for the EGFR and EGFR mutant enzyme assays that applied the time resolved fluorescence resonance energy transfer (TR-FRET) principle. A peptide substrate is labeled with a biotin that can bind to XL665 labeled streptavidin and the anti-phosphoresidue antibody is labeled with Eu+. Upon phosphorylation of the substrate, the antibody binds to phosphorylated substrate that enables TR-FRET detection in homogenous assay format.
# An HTRF Kinease TK assay kit (Cisbio, Bedford, MA) was used to develop the EGFR and EGFR mutant assays (Harbert et al., 2008. Harbert C, Marshall J, Soh S, Steger K. Development of a HTRF Kinase Assay for Determination of Syk Activity. Current Chemical Genomics. 1: 20-26. 2008). EGFR and EGFR mutants were obtained from Invitrogen. The assay buffer was composed of 50 mM HEPES (pH 7.0), 5 mM MgCl2, 5mM DTT, 0.1 % NaN3, 0.1 % BSA and 0.1 mM orthovanadate.
# The HTRF assays were preformed according to the HTRF Kinease TK kit. Optimization for each enzyme was preformed in 384 well format (data not included). All reagents were dispensed into 1536 well plates.
# (1) Enzyme, […] EGFR at 3 nM final
# (2) Compound, 22 nl, Library Compounds in 0.128 to 10 mM titration series or control
# (3) Reagent, 1.5 ul 10 uM ATP and 0.25 uM substrate final
# (4) Incubation for 30 min, Ambient conditions
# […]
Compound,Potency,"activity change, negative = inhibition"
Cc1nc2ccccc2nc(=O)c1NNc1ccccc1,3.16 µM (active),–
COc1ccc(C(=O)c2ccc(Cl)c([N+](=O)[O-])c2)cc1,–,1.54% (inactive)
CS(=O)(=O)CCNCc1nc(-c2ccc3ncnc(Nc4ccc(OCc5cccc(F)c5)c(Cl)c4)c3c2)cs1,–,-1.71% (inactive)
CNc1cccc2c1C(=O)c1ccccc1C2=O,–,21.5% (inactive)
N#C/C(=C(/N)Sc1ccc(N)cc1)c1ccccc1C(F)(F)F,inactive,–
Cc1ccc(NNc2c(C)nc3ccccc3nc2=O)cc1,–,9.82% [at 21.9 µM] (inactive)
CCn1c(=O)c2[nH]c(-c3ccccc3)nc2n(CC)c1=O,–,-10.9% [at 21.9 µM] (inactive)
Fc1ccc(Nc2ncnc3sc4c(c23)CCC4)cc1F,–,-14.1% (inactive)
Cn1nc(-c2ccccn2)nc2c(=O)n(C)c(=O)nc1-2,–,9.12% [at 21.9 µM] (inactive)
Cn1nc(-c2ccc(Cl)cc2)nc2c(=O)n(C)c(=O)nc1-2,–,13.9% [at 21.9 µM] (inactive)
CCN(CC)CCC(=O)Nc1cccc2c1C(=O)c1ccccc1C2=O,–,-8.96% [at 21.9 µM] (inactive)
O=C(Nc1nc(-c2ccccc2)cs1)c1ccc(N2CCOCC2)c([N+](=O)[O-])c1,–,-1.3% (inactive)
Cc1ccc2nc(=O)c(NNc3ccccc3)cnc2c1,3.55 µM (active),–
O=C1c2ccccc2C(=O)c2c(NCCCN(CCO)CCO)cccc21,–,27.1% (inactive)
Cn1c(=O)[nH]c2nnc(-c3ccc(Cl)c(Cl)c3)nc2c1=O,–,3.61% (inactive)
